Reference: PubChem BioAssay (NCI)
About 83,000 compounds went through this panel and 20% of them were active in at least one assay; those are over-represented in the sample as a whole.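 Treatment: one concentration, 48 hours, 96-well format. Scoring: percent growth, with anything below 10 considered active.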 Calls of active or inactive are those of the source.

test system: HCC-2998 colon; experiment: NCI-60 one-dose screen, 48 h (100 = growth as untreated, 0 = no growth, -100 = all killed); settings: 10 µM unless noted

Structure (SMILES)	growth
O=C(OCC1CCCO1)c1ccc([N+](=O)[O-])cc1 (stereo not given)	117% (inactive)
Cc1ccc(NC(=O)c2ccccc2Cl)cc1	124% (inactive)
C/C(O)=C(/C=N\C(=S)Nc1ccc(S(=O)(=O)Nc2nccs2)cc1)C(=O)Nc1ccccc1C	109% (inactive)
NC(=S)N/N=C/c1ccc(Cl)cc1	96.2% (inactive)
Oc1ccc(CCC2CCNc3ccccc32)cc1 (stereo not given)	102% (inactive)
O=C(NC1CCCCC1)c1ccc(Cl)cc1	106% (inactive)
CCOC(=O)CO	103% (inactive)
CC(c1ccccc1)N(C)C (stereo not given)	113% (inactive)
CC(CCC#N)(CCC#N)C(=O)c1ccccc1	101% (inactive)
Cc1ccc2nc(-c3ccc(N=Cc4ccccc4O)cc3)sc2c1	-12.3% (active)
Nc1cc2ccccc2c(O)c1O	113% (inactive)
CCOc1ccccc1NC(=O)CCl	110% (inactive)
CCC12OC(COc3ccccc3)CN1CCN2c1ccccc1 (stereo not given)	115% [100 µM] (inactive)
Cc1ccc(S(=O)(=O)CCCl)cc1	104% (inactive)
CC(C)c1ccccc1NC(=O)N1CCC(C(C)C)CC1	109% (inactive)
COc1ccc(C2CC(c3ccccc3)=Nc3ccccc3S2)cc1 (stereo not given)	111% (inactive)
NC(CO)(CO)c1ccccc1	110% (inactive)
C=CC(=O)OC1CCC(C(C)(C)CC)CC1 (stereo not given)	110% (inactive)
Cc1[nH]n(-c2ccccc2)c(=O)c1C=NC(=S)C(N)=S	102% (inactive)

Structure (SMILES)	growth
COc1cccc2c1Cc1ccccc1-2	98.5% (inactive)
NC(=O)N1CCOCC1	112% (inactive)
CCC(=O)Oc1ccc2ccccc2c1	88.7% (inactive)
C=CCN1CCCC1=O	128% (inactive)
O=C(O)c1cccc(-n2ncc(Cl)c(Cl)c2=O)c1	108% (inactive)
Cc1ccc(OC(=O)c2ccccc2)cc1	107% (inactive)
CC(=O)c1ccc(C)cc1	105% (inactive)
N#Cc1ccc2nc[nH]c2c1	110% (inactive)
CC(=O)[C@@]1(O)CC[C@H]2[C@@H]3CC[C@@H]4CC(=O)CC[C@]4(C)[C@H]3[C@@H](O)C[C@@]21C	98.4% (inactive)
COC(=O)Cc1cc(COC(C)=O)ccc1C	106% (inactive)
c1ccc(-c2ccc3ccccc3c2)cc1	107% (inactive)
C=CCC(OC(C)=O)c1ccc(C(C)C)cc1 (stereo not given)	103% (inactive)
C=C(OC(C)=O)c1ccccc1	110% (inactive)
Nc1cccc2cccc(O)c12	95.8% (inactive)
CC(=O)c1cccs1	98.4% (inactive)
CSCCC(NC(=O)C(Cl)Cl)C(=O)O (stereo not given)	98.8% (inactive)
O=C(O)CSCC(=O)Nc1cc(C(F)(F)F)ccc1Cl	118% (inactive)
CCCCNC(=O)c1ccc(OCC)cc1	104% (inactive)

test system: KM12 colon; experiment: as above; settings: 10 µM unless noted

Structure (SMILES)	growth
O=C(OCC1CCCO1)c1ccc([N+](=O)[O-])cc1 (stereo not given)	109% (inactive)
Cc1ccc(NC(=O)c2ccccc2Cl)cc1	105% (inactive)
C/C(O)=C(/C=N\C(=S)Nc1ccc(S(=O)(=O)Nc2nccs2)cc1)C(=O)Nc1ccccc1C	96.8% (inactive)
NC(=S)N/N=C/c1ccc(Cl)cc1	113% (inactive)
Oc1ccc(CCC2CCNc3ccccc32)cc1 (stereo not given)	88.4% (inactive)
O=C(NC1CCCCC1)c1ccc(Cl)cc1	102% (inactive)
CCOC(=O)CO	109% (inactive)
CC(c1ccccc1)N(C)C (stereo not given)	101% (inactive)
CC(CCC#N)(CCC#N)C(=O)c1ccccc1	108% (inactive)
Cc1ccc2nc(-c3ccc(N=Cc4ccccc4O)cc3)sc2c1	99.2% (inactive)
Nc1cc2ccccc2c(O)c1O	62.3% (inactive)
CCOc1ccccc1NC(=O)CCl	97.1% (inactive)
CCC12OC(COc3ccccc3)CN1CCN2c1ccccc1 (stereo not given)	98.9% [100 µM] (inactive)
Cc1ccc(S(=O)(=O)CCCl)cc1	111% (inactive)
CC(C)c1ccccc1NC(=O)N1CCC(C(C)C)CC1	113% (inactive)
COc1ccc(C2CC(c3ccccc3)=Nc3ccccc3S2)cc1 (stereo not given)	87.4% (inactive)
NC(CO)(CO)c1ccccc1	94.5% (inactive)
C=CC(=O)OC1CCC(C(C)(C)CC)CC1 (stereo not given)	106% (inactive)
Cc1[nH]n(-c2ccccc2)c(=O)c1C=NC(=S)C(N)=S	103% (inactive)

Structure (SMILES)	growth
COc1cccc2c1Cc1ccccc1-2	104% (inactive)
NC(=O)N1CCOCC1	108% (inactive)
CCC(=O)Oc1ccc2ccccc2c1	99.6% (inactive)
C=CCN1CCCC1=O	110% (inactive)
O=C(O)c1cccc(-n2ncc(Cl)c(Cl)c2=O)c1	77.2% (inactive)
Cc1ccc(OC(=O)c2ccccc2)cc1	108% (inactive)
O=Cc1c(O)c2ccccc2[nH]c1=O	139% (inactive)
CC(=O)c1ccc(C)cc1	106% (inactive)
N#Cc1ccc2nc[nH]c2c1	98.5% (inactive)
CC(=O)[C@@]1(O)CC[C@H]2[C@@H]3CC[C@@H]4CC(=O)CC[C@]4(C)[C@H]3[C@@H](O)C[C@@]21C	101% (inactive)
COC(=O)Cc1cc(COC(C)=O)ccc1C	114% (inactive)
c1ccc(-c2ccc3ccccc3c2)cc1	92.9% (inactive)
C=CCC(OC(C)=O)c1ccc(C(C)C)cc1 (stereo not given)	114% (inactive)
C=C(OC(C)=O)c1ccccc1	102% (inactive)
Nc1cccc2cccc(O)c12	128% (inactive)
CC(=O)c1cccs1	102% (inactive)
CSCCC(NC(=O)C(Cl)Cl)C(=O)O (stereo not given)	106% (inactive)
O=C(O)CSCC(=O)Nc1cc(C(F)(F)F)ccc1Cl	105% (inactive)
CCCCNC(=O)c1ccc(OCC)cc1	106% (inactive)
